According to article PMC5540273 (PLoS ONE, 2017):

Experiments:
Settings in all cases: concentration: 1 μM, replicates: in singlicate; n = 1
CSF1R-autoinhibited = tested on: CSF1R-autoinhibited
CSF1R = tested on: CSF1R
CSK = tested on: CSK
CSNK1A1L = tested on: CSNK1A1L
CSNK1A1 = tested on: CSNK1A1
CSNK1D = tested on: CSNK1D
CSNK1E = tested on: CSNK1E
CSNK1G1 = tested on: CSNK1G1
CSNK1G2 = tested on: CSNK1G2
CSNK1G3 = tested on: CSNK1G3
CSNK2A1 = tested on: CSNK2A1
CSNK2A2 = tested on: CSNK2A2
CTK = tested on: T1, CTK
T1 construct: gene MATK

DAPK1 = tested on: DAPK1
DAPK2 = tested on: DAPK2
DAPK3 = tested on: DAPK3
DCAMKL1 = tested on: T2, DCAMKL1
T2 construct: gene DCLK1

DCAMKL2 = tested on: T3, DCAMKL2
T3 construct: gene DCLK2

DCAMKL3 = tested on: T4, DCAMKL3
T4 construct: gene DCLK3

DDR1 = tested on: DDR1
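Also: KINOMEscan kinase panel screen.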

Row | SMILES | %Inh (CSF1R-autoinhibited) [%] | %Inh (CSF1R) [%] | %Inh (CSK) [%] | %Inh (CSNK1A1L) [%] | %Inh (CSNK1A1) [%] | %Inh (CSNK1D) [%] | %Inh (CSNK1E) [%] | %Inh (CSNK1G1) [%] | %Inh (CSNK1G2) [%] | %Inh (CSNK1G3) [%] | %Inh (CSNK2A1) [%] | %Inh (CSNK2A2) [%] | %Inh (CTK) [%] | %Inh (DAPK1) [%] | %Inh (DAPK2) [%] | %Inh (DAPK3) [%] | %Inh (DCAMKL1) [%] | %Inh (DCAMKL2) [%] | %Inh (DCAMKL3) [%] | %Inh (DDR1) [%]
1 | CCC(CC)(CC)n1cnc2c(N)ncnc21 [SKF-97620] | 35 | 0 | 0 | 1 | 0 | 0 | 5 | 4 | 0 | 0 | 0 | 0 | 0 | 16 | 9 | 12 | 0 | 0 | 0 | 0
2 | FC(F)(F)c1ccc(-c2cc(-c3c[nH]nc3-c3ccccn3)ccn2)cc1 [GW599550] | 33 | 0 | 0 | 0 | 0 | 48 | 45 | 10 | 13 | 13 | 0 | 30 | 0 | 9 | 16 | 99.2 | 10 | 16 | 0 | 0
3 | CS(=O)(=O)CCNCc1ccc(-c2ccc3ncnc(Nc4ccc(OCc5ccccc5)c(Cl)c4)c3c2)o1.Cl [GW574783] | 7 | 0 | 0 | 20 | 0 | 15 | 10 | 0 | 0 | 6 | 3 | 5 | 0 | 0 | 0 | 0 | 0 | 0 | 4 | 10
4 | COc1ccc(NC(=O)c2ccc(-c3cc(-c4nnc(C)o4)ccc3C)cc2)cc1 [GW595885] | 7 | 14 | 0 | 5 | 0 | 0 | 0 | 0 | 0 | 14 | 0 | 11 | 0 | 0 | 0 | 13 | 8 | 0 | 2 | 13
5 | CC(C)N1CCC(n2cnc(-c3ccc(F)cc3)c2-c2ccnc(N)n2)CC1 [SB-223132] | 0 | 0 | 0 | 31 | 93.1 | 96.4 | 98.8 | 2 | 3 | 6 | 0 | 0 | 0 | 26 | 0 | 17 | 22 | 4 | 20 | 46
6 | CC(C)(C)OC(=O)NC1CCCN(c2cc(-c3ccc4c(N)n[nH]c4c3)nc(N)n2)C1 (stereo not shown) [GSK2286096] | 0 | 10 | 0 | 0 | 0 | 5 | 18 | 24 | 0 | 24 | 0 | 5 | 0 | 18 | 0 | 12 | 10 | 0 | 0 | 0
7 | COc1cc2c(Nc3cccc(NC(=O)c4ccccc4)c3)ncnc2cc1OCCCN1CCOCC1 [GSK223810] | 0 | 83 | 23 | 63 | 62 | 60 | 54 | 13 | 0 | 18 | 6 | 22 | 0 | 0 | 15 | 28 | 0 | 14 | 16 | 12
8 | CNc1nccc(-c2c(-c3ccc(F)cc3)ncn2C2CCN(C)CC2)n1 [SB-222903] | 0 | 0 | 0 | 38 | 95.5 | 94 | 99.5 | 0 | 0 | 0 | 0 | 0 | 0 | 0 | 0 | 25 | 19 | 0 | 0 | 65
9 | Cn1ccc2ncnc(Nc3ccc(Oc4cccc(Cl)c4)c(Cl)c3)c21 | 1 | 17 | 46 | 16 | 14 | 10 | 0 | 6 | 0 | 0 | 0 | 39 | 45 | 18 | 0 | 0 | 43 | 5 | 0 | 0
10 | O=C(c1ccc(-c2cc(-c3c[nH]nc3-c3ccccn3)ccn2)cc1)N1CCCC1 [GW792479] | 0 | 0 | 17 | 0 | 59 | 49 | 30 | 9 | 9 | 0 | 0 | 0 | 0 | 0 | 33 | 85 | 19 | 10 | 0 | 0
11 | Cc1ccc(O)cc1Nc1cc(C(F)(F)F)nc2ccc(-c3ccncc3)cc12 [GW630823] | 0 | 3 | 0 | 23 | 4 | 15 | 0 | 6 | 1 | 5 | 0 | 2 | 2 | 16 | 17 | 11 | 25 | 0 | 15 | 40
